Inconclusive results are not listed. Activity calls are given as the source filed them. The calls were made as follows, unless noted: active = hit-call score of the fitted dose curve at least 0.9, where 1 is the maximum; inactive = score below 0.9.
Columns and labels:
[1] = CCTE_Shafer_MEA_dev_per_burst_spike_percent: CCTE's Neural Network Formation Assay for Percent of Spikes in a Burst, Shafer Lab (AID 2284032);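 also: fitted as a decrease in burst spike percentage below DMSO baseline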
In short: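 Value is trapezoidal AUC over recordings on days 5, 7, 9 and 12 of the well-mean fraction of spikes falling in single-electrode bursts; rat cortical cultures exposed continuously from plating, treatment renewed DIV 5 and 9, fitted downward against DMSO.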

[2] = CCTE_Shafer_MEA_dev_active_electrodes_number: CCTE's Neural Network Formation Assay for Number of Active Electrodes, Shafer Lab (AID 2284040; active = hit-call score of the fitted dose curve at least 0.9, where 1 is the maximum;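 also: potency for loss of active electrodes versus DMSO so lower counts are hits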)
In short: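 Developing rat cortical networks on MEAs, exposed DIV 0–12. Value is the AUC of active-electrode counts (≥5 spikes/min) from days 5, 7, 9, 12, relative to DMSO.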

[3] = CCTE_Shafer_MEA_dev_per_burst_interspike_interval: CCTE's Neural Network Formation Assay for Burst Interspike Interval, Shafer Lab (AID 2284044)
In short: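 Primary rat cortical neurons on 48-well MEA plates, exposed from day 0 through day 12, treatment renewed at DIV 5 and 9. Within-burst interspike interval recorded days 5, 7, 9, 12, well-averaged, summarised as AUC; negative fit versus DMSO.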

[4] = CCTE_Shafer_MEA_dev_burst_duration_mean: CCTE's Neural Network Formation Assay for Mean Burst Duration, Shafer Lab (AID 2284045)
In short: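 Mean single-electrode burst duration (first to last spike), averaged over bursting electrodes per well, then integrated as area-under-curve across recordings at days 5, 7, 9 and 12. Rat cortical cultures on MEAs, compound present from plating, refreshed at feeds.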

[5] = CCTE_Shafer_MEA_dev_interburst_interval_mean: CCTE's Neural Network Formation Assay for Mean Interburst Interval, Shafer Lab (AID 2284046);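 also: well-mean interburst interval of bursting electrodes as AUC over four recording days; curve fitted for decrease in interburst interval relative to DMSO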
In short: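 Recordings on days 5, 7, 9 and 12 give well-mean interburst interval across actively bursting electrodes, summarized as area under the curve. Cultures: rat cortical neurons, continuous exposure from day 0, compound renewed at feeds; decrease analyzed versus DMSO.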

[6] = CCTE_Shafer_MEA_dev_inter_network_spike_interval_mean: CCTE's Neural Network Formation Assay for Mean Inter-network Spike Interval, Shafer Lab (AID 2284047)
In short: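 Primary rat cortical neurons on 16-electrode MEA wells, exposed from plating day 0 through DIV 12, compound renewed at DIV 5 and 9 media changes. Mean interval between network-spike peaks recorded DIV 5, 7, 9, 12; collapsed as trapezoidal AUC, fitted downward versus DMSO.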

[7] = CCTE_Shafer_MEA_dev_network_spike_number: CCTE's Neural Network Formation Assay for Number of Network Spikes, Shafer Lab (AID 2284048);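 also: synchronized bursts across electrodes counted on days 5 7 9 12 and integrated as AUC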
In short: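 Number of network spikes (coordinated firing across electrodes) recorded on days 5, 7, 9 and 12 and summarised as area under the curve. Rat cortical cultures on MEA, continuous compound exposure with full medium/treatment exchange at DIV 5 and 9.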

[8] = CCTE_Shafer_MEA_dev_network_spike_peak: CCTE's Neural Network Formation Assay for Mean Number of Electrodes in Network Spike, Shafer Lab (AID 2284049)
In short: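 Rat cortical primary culture, 1.5 x 10^5 cells/well, 48-well MEA (16 electrodes/well). Dosing day 0 through DIV 12, full media/compound exchange DIV 5, 9. AxIS adaptive spike detection; AUC over days 5/7/9/12; loss-of-signal vs DMSO.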

[9] = CCTE_Shafer_MEA_dev_spike_duration_mean: CCTE's Neural Network Formation Assay for Mean Spike Duration, Shafer Lab (AID 2284051);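 also: mean network spike duration pooled as area under curve over DIV 5 to 12 recordings; potency for a decrease in mean network spike duration versus DMSO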
In short: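 Primary rat cortical neurons on 16-electrode MEA wells (PEI-coated, laminin in plating drop), exposed from plating through DIV 12 with compound renewed at DIV 5 and 9. Mean network-spike duration recorded DIV 5, 7, 9, 12; trapezoidal AUC across days, DMSO baseline.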

[10] = CCTE_Shafer_MEA_dev_network_spike_duration_std: CCTE's Neural Network Formation Assay for Standard Deviation of Network Spike Duration, Shafer Lab (AID 2284052);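 also: hits are decreases in network spike duration SD versus DMSO vehicle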
In short: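 Primary rat cortical neurons on PEI-coated 16-electrode MEA wells, exposed from plating day 0 through day 12 with compound renewed at DIV 5 and 9. Network spike duration SD recorded on days 5, 7, 9, 12, collapsed as trapezoidal AUC; loss-of-signal fit versus DMSO.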

[11] = CCTE_Shafer_MEA_dev_per_network_spike_spike_number_mean: CCTE's Neural Network Formation Assay for Mean Number of Spikes in a Network Spike, Shafer Lab (AID 2284053)
In short: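 Primary rat cortical neurons on 48-well, 16-electrode MEA plates were exposed from plating to DIV 12, with dosing renewed on DIV 5 and 9. Spikes per network spike (0.05 s peak window) were recorded on DIV 5, 7, 9 and 12 and collapsed as trapezoidal AUC versus DMSO.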

[12] = CCTE_Shafer_MEA_dev_per_network_spike_spike_percent: CCTE's Neural Network Formation Assay for Percent of Spikes in a Network Spike, Shafer Lab (AID 2284054)
In short: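 Metric: fraction of spikes falling in a 0.05 s window at network-spike peaks. Recordings were made on days 5, 7, 9 and 12 and collapsed by trapezoidal AUC. Cultures were rat cortical neurons on MEA plates, dosed continuously from plating, re-dosed at media changes.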

[13] = CCTE_Shafer_MEA_dev_mutual_information_norm: CCTE's Neural Network Formation Assay for Mutual Information Normalization, Shafer Lab (AID 2284091)
In short: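 Shared information across electrodes, tracked on days 5, 7, 9 and 12 of network development and collapsed as trapezoidal area under the curve. Rat cortical cultures were treated continuously from plating, with treatment renewed at feeds on DIV 5 and 9; DMSO baseline, negative-direction fit.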

[14] = CCTE_Shafer_MEA_dev_correlation_coefficient_mean: CCTE's Neural Network Formation Assay for Mean Correlation Coefficient, Shafer Lab (AID 2284093)
In short: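 Spontaneous activity recorded on days 5, 7, 9 and 12 post-plating; pairwise spike correlations are averaged across active electrodes and collapsed to an area-under-curve. Rat cortical cultures are dosed from plating through 12 days, with compound renewed at media changes.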

[15] = IUF_NPC1b_proliferation_BrdU_72hr: Leibniz Research Institute for Environmental Medicine (IUF) 72-hour Neural Progenitor Cell Bromodeoxyuridine (BrdU) Proliferation Assay (NPC1b) (AID 2284207)
In short: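 Human fetal cortex-derived (GW 16-19) neural progenitor spheres, 0.25-0.35 mm, one per well in EGF/FGF proliferation medium, exposed to compound for 72 h at 37C, pH 7.2-7.6. BrdU incorporation over the final 16 h read by luminescence ELISA, relative to DMSO.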

[16] = IUF_NPC1a_proliferation_area_72hr: Leibniz Research Institute for Environmental Medicine (IUF) 72-hour Neural Progenitor Cell Proliferation Area Assay (NPC1a) (AID 2284208)
In short: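 Single 0.25–0.35 mm human fetal neural progenitor spheres in proliferation medium with EGF and FGF, exposed 72 h from plating without renewal at 37C, pH 7.2-7.6. Sphere area growth measured by automated phase-contrast imaging, relative to DMSO.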

[17] = IUF_NPC1_viability_72hr: Viability Assessment at 72 hours in the Leibniz Research Institute for Environmental Medicine (IUF) Neural Progenitor Cell Proliferation Assay (NPC1) (AID 2284209)
In short: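 Three-day continuous exposure of human neural progenitor spheres under EGF/FGF-driven proliferation; cell viability scored by alamar blue signal versus DMSO.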

[18] = CCTE_Mundy_HCI_Cortical_Synap_Neur_Matur_NeuriteSpotCountPerNeuriteLength: CCTE's Synaptogenesis and Neurite Maturation Assay in rat cortical cells for Neurite Spot Count per Neurite Length, Mundy Lab (AID 2284210)
In short: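 Synaptophysin spots per unit neurite length, measured by automated imaging of MAP2/synaptophysin/Hoechst-stained neurons. Cultures from rat cortex received chemical at DIV 7 with media change through DIV 12; glial growth arrested by AraC at DIV 5; DMSO baseline.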

[19] = CCTE_Mundy_HCI_Cortical_Synap_Neur_Matur_BPCount: CCTE's Synaptogenesis and Neurite Maturation Assay in rat cortical cells for Branch Point Count, Mundy Lab (AID 2284211)
In short: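 In this multiplexed morphology assay, cortical cells from rat receive chemicals at DIV 7 and are fixed at DIV 12, then immunostained and imaged; branch points are counted, with DMSO as baseline.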

[20] = CCTE_Mundy_HCI_Cortical_NOG_NeuriteCount: CCTE's Neurite Outgrowth Assay in rat cortical cells for Neurite Count, Mundy Lab (AID 2284212);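 also: cells fixed about two days after chemical exposure began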
In short: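 Rat cortical primary cells; compound added 2 h post-plating, 1/10 dilution of working solution. Anti-betaIII-tubulin/AF488 ICC; ArrayScan neurite count vs DMSO.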

[21] = CCTE_Mundy_HCI_Cortical_NOG_NeuriteLength: CCTE's Neurite Outgrowth Assay in rat cortical cells for Neurite Length, Mundy Lab (AID 2284213)
In short: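 First, rat primary cortical cells were plated and, 2 h later, given test chemical as a 1/10 dilution. Finally, βIII-tubulin immunostaining enabled automated imaging of neurite length.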

[22] = CCTE_Mundy_HCI_Cortical_Synap_Neur_Matur_NeuriteLength: CCTE's Synaptogenesis and Neurite Maturation Assay in rat cortical cells for Neurite Length, Mundy Lab (AID 2284214)
In short: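 DMSO-normalised neurite length, from high-content imaging of anti-MAP2-stained rat cortical cells fixed at DIV 12. Glia were suppressed with AraC (DIV 5) before chemical exposure from DIV 7.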

[23] = CCTE_Mundy_HCI_Cortical_Synap_Neur_Matur_NeuriteSpotCountPerNeuron: CCTE's Synaptogenesis and Neurite Maturation Assay in rat cortical cells for Neurite Spot Count per Neuron Count, Mundy Lab (AID 2284215)
In short: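 Rat primary cortical cultures given AraC at DIV 5, dosed from DIV 7 to DIV 12 with media change. Fixed, stained for MAP2, synaptophysin and Hoechst; neurite-associated synaptophysin puncta per neuron quantified by high-content imaging versus DMSO.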

Measured: AC50

CCCCCC(C)(CC)C(=O)NC (stereo not drawn)
active: [1] 74.5 µM | [2] 50 µM | [9] 9.92 µM | [15] 85.3 µM
inactive: all other assays above

Source: PubChem BioAssay (EPA / NIEHS)
